# Experimental data from the supplement of paper PMC11732987, “Enantioselective OTUD7B fragment discovery through chemoproteomics screening and high-throughput optimisation” (Communications Chemistry, 2025).
# A number with no mark means an inactive call.
# How the values were obtained:
# Assay in all cases: log2 ratio of Biotin-Ahx-Ub-VS probe labelling (fragment/DMSO); higher = less target engagement (more negative = stronger competition), active = hit call of the paper (q ≤ 0.05, log2 ratio ≤ -1)
# Conditions in all cases: compound concentration: 200 uM; treatment time: 3 h
# [1] = target: USP16 (UniProt Q9Y5T5)
# Chain of USP16 (Q9Y5T5 whole entry, looked up, the tested form may be a part): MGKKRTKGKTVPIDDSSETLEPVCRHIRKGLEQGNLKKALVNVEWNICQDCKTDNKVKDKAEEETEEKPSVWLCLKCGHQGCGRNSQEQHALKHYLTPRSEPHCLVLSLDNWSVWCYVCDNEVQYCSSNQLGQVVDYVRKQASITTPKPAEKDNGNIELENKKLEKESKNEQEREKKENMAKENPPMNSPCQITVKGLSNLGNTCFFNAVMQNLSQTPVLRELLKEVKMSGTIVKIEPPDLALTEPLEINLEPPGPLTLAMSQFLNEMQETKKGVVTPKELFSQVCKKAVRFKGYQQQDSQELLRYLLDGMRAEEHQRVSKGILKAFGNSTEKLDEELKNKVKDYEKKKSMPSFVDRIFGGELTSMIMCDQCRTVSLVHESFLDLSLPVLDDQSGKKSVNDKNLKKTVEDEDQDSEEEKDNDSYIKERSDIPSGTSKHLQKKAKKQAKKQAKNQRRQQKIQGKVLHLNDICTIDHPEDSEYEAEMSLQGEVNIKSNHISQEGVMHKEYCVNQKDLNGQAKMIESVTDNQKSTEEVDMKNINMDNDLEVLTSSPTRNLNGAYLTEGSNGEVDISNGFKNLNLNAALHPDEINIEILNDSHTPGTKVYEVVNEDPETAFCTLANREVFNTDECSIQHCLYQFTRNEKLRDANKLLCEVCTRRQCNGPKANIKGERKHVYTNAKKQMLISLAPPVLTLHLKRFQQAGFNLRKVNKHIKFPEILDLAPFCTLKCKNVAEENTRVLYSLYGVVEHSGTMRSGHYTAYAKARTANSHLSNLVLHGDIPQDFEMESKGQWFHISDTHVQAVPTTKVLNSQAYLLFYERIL
# In short: (§1)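 Global-median-normalised Spectronaut label-free quantities were compared by unpaired t-test, and values are average log2 ratios of fragment over vehicle. Only proteins with ≥2 unique peptides were used. HEK293T lysate (495 µg per sample) was treated in triplicate with fragment at 200 µM or vehicle for 3 h and then with Biotin-Ahx-Ub-VS at 0.5 µM final for 1 h. Labelled DUBs were then NeutrAvidin-enriched, digested with LysC and trypsin, and run by diaPASEF LC-MS/MS.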
# [2] = target: T1, USP19 (UniProt O94966)
# T1 sequence (whole entry): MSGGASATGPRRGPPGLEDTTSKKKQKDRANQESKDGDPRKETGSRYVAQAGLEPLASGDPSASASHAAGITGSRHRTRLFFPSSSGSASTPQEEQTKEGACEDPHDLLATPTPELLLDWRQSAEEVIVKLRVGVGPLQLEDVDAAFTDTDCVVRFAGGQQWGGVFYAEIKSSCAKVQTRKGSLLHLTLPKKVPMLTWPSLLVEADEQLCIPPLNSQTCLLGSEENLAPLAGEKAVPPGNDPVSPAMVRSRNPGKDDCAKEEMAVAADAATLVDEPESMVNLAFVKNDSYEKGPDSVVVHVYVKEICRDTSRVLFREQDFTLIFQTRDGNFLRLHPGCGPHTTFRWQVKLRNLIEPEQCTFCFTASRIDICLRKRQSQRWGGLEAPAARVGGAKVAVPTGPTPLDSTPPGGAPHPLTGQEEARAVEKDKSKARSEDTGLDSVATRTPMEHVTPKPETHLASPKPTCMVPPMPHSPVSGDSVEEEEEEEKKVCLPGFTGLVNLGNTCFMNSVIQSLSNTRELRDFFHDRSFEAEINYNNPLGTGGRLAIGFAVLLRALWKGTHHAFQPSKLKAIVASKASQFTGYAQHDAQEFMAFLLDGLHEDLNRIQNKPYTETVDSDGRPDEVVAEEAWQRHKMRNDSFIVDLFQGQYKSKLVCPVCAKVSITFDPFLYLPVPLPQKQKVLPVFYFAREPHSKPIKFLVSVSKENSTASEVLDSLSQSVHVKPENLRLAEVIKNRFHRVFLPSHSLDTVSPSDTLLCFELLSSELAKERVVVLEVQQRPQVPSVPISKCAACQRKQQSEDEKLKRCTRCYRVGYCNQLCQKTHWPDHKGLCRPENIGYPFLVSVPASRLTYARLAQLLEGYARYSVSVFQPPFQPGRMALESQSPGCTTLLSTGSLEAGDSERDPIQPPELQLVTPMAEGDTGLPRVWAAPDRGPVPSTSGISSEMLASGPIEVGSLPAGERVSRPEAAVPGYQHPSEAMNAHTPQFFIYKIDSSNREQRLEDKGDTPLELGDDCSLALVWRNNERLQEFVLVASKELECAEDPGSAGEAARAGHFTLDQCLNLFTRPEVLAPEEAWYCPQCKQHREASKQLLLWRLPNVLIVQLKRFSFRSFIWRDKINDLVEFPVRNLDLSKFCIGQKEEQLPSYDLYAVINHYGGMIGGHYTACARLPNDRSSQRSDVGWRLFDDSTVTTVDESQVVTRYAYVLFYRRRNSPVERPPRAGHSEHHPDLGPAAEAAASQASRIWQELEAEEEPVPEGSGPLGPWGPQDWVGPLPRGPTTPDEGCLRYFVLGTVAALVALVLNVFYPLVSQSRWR
# In short: as §1
# [3] = target: USP24 (UniProt Q9UPU5)
# Chain of USP24 (Q9UPU5 whole entry): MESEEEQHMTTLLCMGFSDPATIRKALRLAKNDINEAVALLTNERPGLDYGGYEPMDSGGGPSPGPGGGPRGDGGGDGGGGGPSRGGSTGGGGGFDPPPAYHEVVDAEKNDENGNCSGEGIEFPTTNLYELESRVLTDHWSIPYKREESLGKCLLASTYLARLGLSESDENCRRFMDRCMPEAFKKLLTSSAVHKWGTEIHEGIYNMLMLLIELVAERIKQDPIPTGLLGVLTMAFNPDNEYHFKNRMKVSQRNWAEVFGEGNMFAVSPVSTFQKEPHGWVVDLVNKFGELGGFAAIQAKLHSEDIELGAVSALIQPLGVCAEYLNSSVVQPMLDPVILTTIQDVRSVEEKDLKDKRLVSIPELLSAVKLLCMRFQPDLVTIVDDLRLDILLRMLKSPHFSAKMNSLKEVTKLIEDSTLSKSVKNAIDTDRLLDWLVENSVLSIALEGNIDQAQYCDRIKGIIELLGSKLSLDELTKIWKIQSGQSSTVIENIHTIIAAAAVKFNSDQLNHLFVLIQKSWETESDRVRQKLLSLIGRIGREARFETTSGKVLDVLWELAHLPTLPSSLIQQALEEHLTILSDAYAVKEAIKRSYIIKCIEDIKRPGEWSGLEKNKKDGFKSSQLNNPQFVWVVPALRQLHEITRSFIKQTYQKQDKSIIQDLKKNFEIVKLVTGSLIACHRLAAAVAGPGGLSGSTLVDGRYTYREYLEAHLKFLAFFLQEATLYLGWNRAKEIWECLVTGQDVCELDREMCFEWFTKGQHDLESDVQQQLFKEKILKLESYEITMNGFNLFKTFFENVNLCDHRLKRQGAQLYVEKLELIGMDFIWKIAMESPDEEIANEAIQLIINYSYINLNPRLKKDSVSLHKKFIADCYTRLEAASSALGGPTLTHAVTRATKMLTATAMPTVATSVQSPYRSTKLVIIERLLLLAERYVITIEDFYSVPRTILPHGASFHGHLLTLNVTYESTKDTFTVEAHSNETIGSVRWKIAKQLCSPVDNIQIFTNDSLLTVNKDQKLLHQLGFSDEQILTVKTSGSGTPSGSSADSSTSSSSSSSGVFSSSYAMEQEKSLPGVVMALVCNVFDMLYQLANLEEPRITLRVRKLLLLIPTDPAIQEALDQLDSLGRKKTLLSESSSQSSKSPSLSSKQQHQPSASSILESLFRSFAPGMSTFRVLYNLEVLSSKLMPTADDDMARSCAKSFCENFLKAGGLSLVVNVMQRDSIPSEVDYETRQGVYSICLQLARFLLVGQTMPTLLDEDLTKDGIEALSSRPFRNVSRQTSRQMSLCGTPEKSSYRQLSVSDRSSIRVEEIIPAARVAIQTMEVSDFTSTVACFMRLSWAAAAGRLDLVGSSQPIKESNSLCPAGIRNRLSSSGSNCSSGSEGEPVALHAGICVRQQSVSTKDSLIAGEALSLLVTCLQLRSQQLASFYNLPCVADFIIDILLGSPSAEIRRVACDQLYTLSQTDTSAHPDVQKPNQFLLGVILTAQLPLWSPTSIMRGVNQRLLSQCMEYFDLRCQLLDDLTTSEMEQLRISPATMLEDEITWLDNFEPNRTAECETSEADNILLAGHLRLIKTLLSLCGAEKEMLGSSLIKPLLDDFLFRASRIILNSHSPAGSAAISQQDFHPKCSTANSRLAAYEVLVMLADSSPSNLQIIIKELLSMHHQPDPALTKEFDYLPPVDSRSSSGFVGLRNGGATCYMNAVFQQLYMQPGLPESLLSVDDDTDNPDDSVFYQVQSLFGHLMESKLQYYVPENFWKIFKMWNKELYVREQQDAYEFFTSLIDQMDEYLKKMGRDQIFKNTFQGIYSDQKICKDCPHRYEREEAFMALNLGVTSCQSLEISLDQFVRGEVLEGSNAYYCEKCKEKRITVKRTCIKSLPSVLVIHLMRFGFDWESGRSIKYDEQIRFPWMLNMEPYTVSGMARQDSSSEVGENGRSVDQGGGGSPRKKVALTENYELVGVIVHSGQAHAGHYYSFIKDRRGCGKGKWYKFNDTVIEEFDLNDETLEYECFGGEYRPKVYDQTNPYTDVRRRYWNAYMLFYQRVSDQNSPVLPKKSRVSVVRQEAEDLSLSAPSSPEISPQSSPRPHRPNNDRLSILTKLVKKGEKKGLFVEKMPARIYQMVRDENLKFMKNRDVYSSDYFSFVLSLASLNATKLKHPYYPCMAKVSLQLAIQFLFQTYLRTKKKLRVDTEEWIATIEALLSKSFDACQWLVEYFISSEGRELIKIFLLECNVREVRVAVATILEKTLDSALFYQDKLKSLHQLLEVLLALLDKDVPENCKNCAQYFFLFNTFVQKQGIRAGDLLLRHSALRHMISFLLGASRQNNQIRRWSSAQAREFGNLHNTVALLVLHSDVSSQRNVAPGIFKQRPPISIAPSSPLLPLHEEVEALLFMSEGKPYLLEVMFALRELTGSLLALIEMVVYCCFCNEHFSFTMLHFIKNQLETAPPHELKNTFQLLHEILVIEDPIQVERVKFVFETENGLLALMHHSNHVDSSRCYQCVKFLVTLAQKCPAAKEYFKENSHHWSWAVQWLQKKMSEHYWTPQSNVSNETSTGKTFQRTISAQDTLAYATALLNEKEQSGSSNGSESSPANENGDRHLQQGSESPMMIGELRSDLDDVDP
# In short: as §1
# [4] = target: T2, USP25 (UniProt Q9UHP3)
# T2 sequence (whole entry): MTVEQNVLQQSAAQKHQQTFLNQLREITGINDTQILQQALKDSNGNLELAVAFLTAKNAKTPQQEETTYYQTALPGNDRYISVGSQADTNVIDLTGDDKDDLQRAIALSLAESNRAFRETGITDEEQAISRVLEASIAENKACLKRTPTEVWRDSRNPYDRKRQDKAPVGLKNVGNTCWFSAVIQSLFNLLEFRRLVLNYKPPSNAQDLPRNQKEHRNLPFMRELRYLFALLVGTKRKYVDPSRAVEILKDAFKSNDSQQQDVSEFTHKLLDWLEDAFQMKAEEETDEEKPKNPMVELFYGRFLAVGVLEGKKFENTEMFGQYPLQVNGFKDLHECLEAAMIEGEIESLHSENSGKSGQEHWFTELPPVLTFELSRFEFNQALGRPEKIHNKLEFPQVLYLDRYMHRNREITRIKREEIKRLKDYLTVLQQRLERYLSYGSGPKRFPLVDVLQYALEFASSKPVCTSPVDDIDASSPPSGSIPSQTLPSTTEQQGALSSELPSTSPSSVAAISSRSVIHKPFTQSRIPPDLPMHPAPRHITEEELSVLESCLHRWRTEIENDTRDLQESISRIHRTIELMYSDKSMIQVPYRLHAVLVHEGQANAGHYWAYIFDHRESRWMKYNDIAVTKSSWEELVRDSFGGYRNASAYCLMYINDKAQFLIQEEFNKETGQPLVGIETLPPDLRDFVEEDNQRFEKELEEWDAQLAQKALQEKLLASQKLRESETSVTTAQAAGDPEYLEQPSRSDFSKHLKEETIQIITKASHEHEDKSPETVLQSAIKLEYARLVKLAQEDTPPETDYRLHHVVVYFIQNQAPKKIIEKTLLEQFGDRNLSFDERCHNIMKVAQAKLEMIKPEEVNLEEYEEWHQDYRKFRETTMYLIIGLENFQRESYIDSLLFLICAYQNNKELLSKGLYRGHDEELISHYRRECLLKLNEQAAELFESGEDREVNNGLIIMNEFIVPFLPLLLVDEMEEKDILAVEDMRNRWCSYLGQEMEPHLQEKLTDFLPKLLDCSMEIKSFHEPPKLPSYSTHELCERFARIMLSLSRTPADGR
# In short: as §1
# [5] = target: T3, USP28 (UniProt Q96RU2)
# T3 sequence (whole entry): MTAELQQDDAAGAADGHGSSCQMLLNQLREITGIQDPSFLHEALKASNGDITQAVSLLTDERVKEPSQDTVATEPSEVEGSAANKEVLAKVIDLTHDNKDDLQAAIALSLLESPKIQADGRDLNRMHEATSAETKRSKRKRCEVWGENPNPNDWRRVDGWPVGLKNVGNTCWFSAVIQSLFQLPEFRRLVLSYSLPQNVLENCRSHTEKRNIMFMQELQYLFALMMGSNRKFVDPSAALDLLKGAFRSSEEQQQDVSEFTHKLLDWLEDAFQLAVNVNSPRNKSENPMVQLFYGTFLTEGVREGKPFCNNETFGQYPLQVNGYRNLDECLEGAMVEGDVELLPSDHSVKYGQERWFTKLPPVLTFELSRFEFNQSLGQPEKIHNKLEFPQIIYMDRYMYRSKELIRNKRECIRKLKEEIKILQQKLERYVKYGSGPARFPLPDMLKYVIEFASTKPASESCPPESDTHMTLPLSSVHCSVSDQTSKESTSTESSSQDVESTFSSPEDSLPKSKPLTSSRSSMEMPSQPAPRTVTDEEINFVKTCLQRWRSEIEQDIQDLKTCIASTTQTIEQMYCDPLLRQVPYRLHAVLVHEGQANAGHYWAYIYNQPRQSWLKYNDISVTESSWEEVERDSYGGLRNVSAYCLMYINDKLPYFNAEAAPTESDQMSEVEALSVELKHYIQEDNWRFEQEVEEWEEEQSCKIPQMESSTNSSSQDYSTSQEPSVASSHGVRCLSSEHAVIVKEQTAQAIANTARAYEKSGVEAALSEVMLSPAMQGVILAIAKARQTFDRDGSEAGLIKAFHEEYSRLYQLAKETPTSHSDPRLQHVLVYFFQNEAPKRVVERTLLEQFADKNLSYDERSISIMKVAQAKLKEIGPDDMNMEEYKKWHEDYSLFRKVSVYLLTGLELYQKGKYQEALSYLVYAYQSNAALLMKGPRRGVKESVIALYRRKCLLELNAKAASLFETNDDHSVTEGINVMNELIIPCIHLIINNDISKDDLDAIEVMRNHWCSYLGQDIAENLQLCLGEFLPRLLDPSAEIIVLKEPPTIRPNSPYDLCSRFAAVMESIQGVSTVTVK
# In short: as §1
structure (smiles),measurement,setting,value
O=C(CCl)N1CCc2sccc2C1,log2 ratio of Biotin-Ahx-Ub-VS probe labelling,[1],-0.278
same,log2 ratio of Biotin-Ahx-Ub-VS probe labelling,[2],-1.19 (active)
same,log2 ratio of Biotin-Ahx-Ub-VS probe labelling,[3],-1.31 (active)
same,log2 ratio of Biotin-Ahx-Ub-VS probe labelling,[4],-1.13 (active)
same,log2 ratio of Biotin-Ahx-Ub-VS probe labelling,[5],-0.791
